From PubChem BioAssay
The list is not random: actives were taken first. Their share in the collection is about 3.5%.
MITF inh: MITF inhibitors, primary screen, biochemical, AlphaScreen, human; Microphthalmia-associated transcription factor (Homo sapiens), O75030; AlphaScreen MITF homodimerization, bead proximity signal; inhibition, % at 2.6 µM; 650,000 tested, 0.91% active; AID 1259374, 2018; in the data active = inhibition above about 50%;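 note: 0% = vehicle wells with protein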
GPR151 ag: activators of human GPR151, primary screen, cell-based, PathHunter beta-arrestin, luminescence. G-protein coupled receptor 151 (Homo sapiens), Q8TDV0. PathHunter beta-arrestin GPR151 cells. activation, % at 11.2 µM. 650,000 tested, 1% active; in the data active = activation above about 4.9%;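 note: 0% = median of compound wells and 100% = cells with positive control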
TEAD-YAP block: TEAD-YAP interaction inhibition, primary screen, TEAD-YAP interaction inhibitor project, luminescence, HEK-TIYL cells. TEAD-Gal4/YAP UAS-luciferase luminescence. inhibition, % at 9.12 µM. 640,000 tested, 1.4% active; in the data active = inhibition above about 32%;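 note: 0% = median of test compound wells and 100% = reference inhibitor wells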
FBW7 activator: FBW7 E3 ligase activators, primary screen, biochemical, AlphaScreen, human | F-box/WD repeat-containing protein 7 (Homo sapiens), Q969H0 | AlphaScreen FBW7–phospho-cyclin E peptide binding, activator screen | normalized activity (activation), % at 26.1 µM | 650,000 tested, 0.13% active; in the data active = normalized activity above about 1.9%;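 note: purified mutant Fbw7 with reduced substrate affinity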
GPR151 confirm: GPR151 activators, triplicate retest, confirmation, cell-based, PathHunter beta-arrestin, luminescence. activation, % at 11.2 µM. shares compounds with GPR151 ag. GPR151 PathHunter beta-arrestin cells, 90 min; % of EA-reagent control over plate median. 6,700 tested, under 10 active;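 active = mean percent activation across replicates above the confirmation screen cutoff of 4.91%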
GPR119 counter: GPR119 activators in beta-arrestin cells, counter-screen for GPR151 activator project, cell-based, PathHunter beta-arrestin, luminescence, triplicate; shares compounds with GPR151 ag; 90 min; 0 = compound-well median, 100 = enzyme-acceptor control; activation, % at 11.2 µM; 6,700 tested, 0.3% active;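 active = mean percent activation in the counterscreen above 29.09%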;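 note: counterscreen on off-target GPR119 to flag nonselective hits from the GPR151 activator screen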
Target sequence (Q8TDV5 whole entry, looked up): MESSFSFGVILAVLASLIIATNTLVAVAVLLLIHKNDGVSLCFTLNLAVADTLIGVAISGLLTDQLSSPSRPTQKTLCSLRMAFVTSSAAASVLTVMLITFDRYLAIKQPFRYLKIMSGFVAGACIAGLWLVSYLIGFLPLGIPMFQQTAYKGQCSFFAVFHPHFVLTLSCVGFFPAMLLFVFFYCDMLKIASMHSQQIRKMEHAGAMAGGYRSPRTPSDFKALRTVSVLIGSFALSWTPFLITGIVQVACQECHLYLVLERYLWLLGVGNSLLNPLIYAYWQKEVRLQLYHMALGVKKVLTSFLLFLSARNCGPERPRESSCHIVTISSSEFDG
* hit, by the source's call; · = no result given.

SMILES | MITF inh | GPR151 ag | TEAD-YAP block | FBW7 activator | GPR151 confirm | GPR119 counter
Cc1ccc(C(=O)/C=C/c2ccc(-c3cccc(C(F)(F)F)c3)o2)cc1 | -1 | 2 | 6 | 0 | · | ·
O=C1NC(=O)c2cc(NC(=O)C3CC3)ccc21 | 4 | 5.2* | -2 | 0 | 0 | 5
COC(=O)CNc1ncnc2scc(-c3ccccc3)c12 | 10 | -1 | -4 | 0 | · | ·
COCCN(C(=O)Cc1ccc(F)cc1)C1CCN(Cc2ccncc2)CC1 | 8 | 6.6* | 2 | 0 | -1 | -14
O=C(Nc1ccccc1C(F)(F)F)c1nccnc1CO | 10 | -1 | 8 | 0 | · | ·
COC(=O)CSc1nnc(COc2ccccc2OC)n1C | 2 | 5.3* | -5 | 0 | 1 | 4
O=C(COc1ccc([N+](=O)[O-])cc1)Nc1cccc2cccnc12 | -1 | 5.9* | 5 | 0 | 0 | 8
COc1ccc(C2Nc3ccccc3S(=O)(=O)N2Cc2ccccc2)cc1[N+](=O)[O-] (stereo unspecified) | -7 | 0 | -3 | 0 | · | ·
Cn1c(=O)c2c(ncn2CC(O)CNC2=NCCCC2)n(C)c1=O (stereo unspecified) | -9 | 1 | 4 | 0 | · | ·
CCCCCCC1CC1C(=O)Nc1ccc2ccccc2c1 (stereo unspecified) | 9 | -1 | -1 | 0 | · | ·
Brc1cccc(-c2nnc(CN3CCN(Cc4ccccc4)CC3)o2)c1 | 2 | 6.0* | -1 | 0 | 0 | -4
COc1cc(Nc2nc(NCCN3CCOCC3)nc3nc[nH]c23)cc(OC)c1OC | -5 | 0 | 2 | 0 | · | ·
CCCOC(=O)c1ccc(NC(=O)c2cc(-c3ccc(Br)cc3)nc3ccccc23)cc1 | -4 | -1 | 7 | 0 | · | ·
Cc1cc(=O)oc2ccc(OC(=O)COc3ccccc3[N+](=O)[O-])cc12 | 10 | 1 | -15 | 0 | · | ·
CC1=C(C(=O)OC2CCCCCC2)C(c2coc3ccc(C)cc3c2=O)C2=C(CC(C)(C)CC2=O)N1 (stereo unspecified) | 2 | 0 | 4 | 0 | · | ·
COc1cc(/C=N/NC(=O)c2ccccc2OC(C)C)cc(Br)c1O | -6 | 2 | -10 | 0 | · | ·
Cc1c(Cl)cccc1NC(=O)C(=O)NCC(O)c1ccccc1 (stereo unspecified) | -2 | 7.3* | -6 | 0 | 0 | 10
Cc1ccc2nc(-c3ccc([N+](=O)[O-])cc3)cn2c1 | -4 | -2 | -34 | 0 | · | ·
Cc1ccc(S(=O)(=O)Cc2cccc([N+](=O)[O-])c2)cc1 | 12 | 0 | -19 | 0 | · | ·
CCOC(=O)c1ccc(NC(=O)CNC(=O)c2ccccc2)cc1 | 7 | 15* | 2 | 1 | -2 | -4
CCn1cc(CCC(=O)NCc2cccc(OC)c2)c2ccccc21 | 9 | 0 | -5 | 0 | · | ·
COC(=O)[C@H](Cc1ccccc1)NC(=O)c1cc(COc2c(F)cccc2F)on1 | 13 | 5.6* | -31 | 0 | 1 | -5
CCN(CC)S(=O)(=O)c1cccc(C(=O)Oc2cccc(NC(=O)c3cccc(OC)c3)c2)c1 | -2 | -4 | 26 | 0 | · | ·
CCOC(=O)CN1C(=O)N[C@@H](c2ccc(Br)cc2)C(C(=O)OC)=C1C | 13 | 5.0* | · | 1 | 1 | 14
COc1ccc2nc(NC(=O)c3n[nH]c(=O)c4ccccc34)sc2c1 | 11 | 1 | 2 | 0 | · | ·
Cc1ccccc1Cn1c(=O)c2c(nc3n2CCCN3c2ccc(F)cc2)n(C)c1=O | 0 | 9.7* | 2 | 0 | 0 | 4
CCCCOc1ccc(C2=N/C(=C\c3ccc(Br)cc3)C(=O)N2c2ccc3ccccc3c2)cc1 | -7 | -1 | -3 | 0 | · | ·
O=c1[nH]c(CSc2nnc(Nc3ccccc3F)s2)nc2ccccc12 | -19 | 7.2* | -1 | 0 | 0 | 4
